Broadly, the Inhibition is how much of the control response was suppressed.

Results on 40 compounds are retold here after ChEMBL document CHEMBL1157539, “Thousands of chemical starting points for antimalarial lead identification” (Nature, 2010).

The assay concerns HepG2. As to the kind of experiment: GSK_TCMDC: Percent inhibition of human HepG2 cell line. Test compounds present at 10uM. The class given is functional.
`Cc1cccc2nc(-c3cccc(-c4cccc(NC(=O)c5cccnc5Cl)c4)c3)[nH]c12` gave an Inhibition of 0%. The result for `Cc1cc(N/N=C/c2cccc([N+](=O)[O-])c2)c2ccccc2n1` reads 0%; that for `O=C(Nc1cccc(C(F)(F)F)c1)c1cc([N+](=O)[O-])cc2cn[nH]c12`, 60%; that for `CCc1ccc(NC(=O)c2ccc(CN3CCCN(Cc4cccc(O)c4)CC3)cc2)cc1.O=C(O)C(F)(F)F`, 51%.

Compound `Cl.O=[N+]([O-])c1cccc(-c2nc3cc(C4=NC5CCCCC5N4)ccc3[nH]2)c1` (stereo not given) had an Inhibition of 4%. `COc1ccc(CCNc2nc(N)c3cc(OC)c(OC)cc3n2)cc1.Cl` gave an Inhibition of 16%.

The compound `CCn1c(-c2nonc2N)nc2c(-c3cccc(Cl)c3)ncc(OCCCNCCc3c[nH]cn3)c21.O=C(O)C(F)(F)F` displayed an Inhibition of 16%. The result for `C=CCn1c(Sc2ccc(C#N)c([N+](=O)[O-])c2)nnc1-c1cccc(Cl)c1` reads 41%. Then `CCCOc1cc(OCCC)cc(-c2ccc(C(=O)Nc3ccc4ccc(C)nc4c3)c(=O)[nH]2)c1`, with 11%; and `O=C(N[C@H]1CCN(Cc2ccc(OC3CCN(Cc4ccccc4)CC3)c(Br)c2)C1)c1ccc(Cl)c(Cl)c1.O=C(O)C(F)(F)F`, with 55%; and `COc1ccccc1-c1sccc1C(=O)NC1(c2cc(Cl)cc(Cl)c2)CCCC1`, with 0%. `CCn1c(-c2nonc2N)nc2c(-c3cccc(NC(=O)Nc4cccc(Cl)c4)c3)ncc(OCCCN)c21.O=C(O)C(F)(F)F` showed an Inhibition of 9%. In turn, `COC(=O)C(Cc1ccccc1)C(CSCc1ccc(OC)cc1)C(=O)N[C@@H](C(=O)OC(C)(C)C)c1ccc(C(C)(C)C)cc1` (stereo not given in full) displayed an Inhibition of 0%. The result for `CCn1ccc2c(N3CCCS3(=O)=O)cc(C(=O)N[C@@H](Cc3ccccc3)[C@H](O)CNC(C)(C)CCCC(C)C)cc21` reads 8%; that for `CCC(N)(C#Cc1ccc(-c2c(C)[nH]c(C)c(Br)c2=O)cc1)CC`, 0%. As for `COc1ccc(C(=O)CCC(=O)N(CCSC(C)(C)C)Cc2ccc(-c3ccc(CNCCc4ccc(S(C)(=O)=O)cc4)cn3)cc2)cc1F.O=C(O)C(F)(F)F`, the Inhibition was determined as 9%.

In turn, `FC(F)(F)c1ccc(CSc2ccc3nnc(-c4ccccn4)n3n2)cc1` yielded an Inhibition of 0%. Then `COc1ccc2c(OC)c(CNCCCCCCNCc3ccc4cc(OC)ccc4c3OC)ccc2c1.CS(=O)(=O)O`, with 100%; and `O=C(O)C(F)(F)F.O=C1CCCN1CCCNCc1cccc(-c2cccc(-c3nc4cc(F)ccc4[nH]3)c2)c1`, with 6%; and `CCOc1cc2c(cc1OCC)C(c1cc(OC)c(O)cc1Cl)NCC2` (stereo not given), with 15%. In turn, `COCCNCc1cccc(-c2cc3nccc(Nc4ccc(Oc5ccccc5)cc4)c3cc2Cl)c1` gave an Inhibition of 0%. The compound `COc1ccc2ncc(F)c([C@H](O)CN3CCC(NCc4ccc5c(c4)NC(=O)CS5)CC3)c2c1.Cl` yielded an Inhibition of 7%. In the case of `O=C(NCC1CCC(C(=O)NCCc2ccc(Cl)c(Cl)c2)CC1)c1ccc(O)c(-c2ccc(Cl)c(Cl)c2)c1` (stereo not given), the Inhibition is listed as 0%.

`CC1CN(c2ccnc3ccc(Sc4ccc(Oc5ccccc5)cc4)cc23)CC(C)N1.Cl` (stereo not given) registered an Inhibition of 33%. Take `CC(C)N1CCN(C(=O)c2ccc(CNCCCN3CCN(c4cccc(Cl)c4Cl)CC3)s2)CC1.Cl`: the Inhibition is on record as 51%. In turn, `Clc1ncnc2ncn(Cc3cccc(Br)c3)c12` yielded an Inhibition of 0%. On to `CCCCNC(=O)[C@H](CC1CCCCC1)NC(=O)c1ccc(O)c(-c2ccc(Cl)c(Cl)c2)c1`, for which the Inhibition came to 0%. Consider `Fc1cccc(COc2ccc(Nc3ncnc4sc(C#CC5CCCCN5)cc34)cc2Cl)c1.O=C(O)C(F)(F)F` (stereo not given), for which the Inhibition was 30%. The compound `CNC(=S)NCc1cnc2ccccn12` gave an Inhibition of 0%.

In turn, `N#Cc1ccc(N2CCN(Cc3ccc(-c4ccc(-c5nc6cc(C(F)(F)F)ccc6[nH]5)s4)cc3)CC2)nc1.O=C(O)C(F)(F)F` displayed an Inhibition of 13%. Then `CC(Cc1ccc(NC(=O)c2ccc(CNCc3ccccc3)cc2)cc1)N(CCc1cccc(Cl)c1)C(=O)OC(C)(C)C` (stereo not given), with 16%; and `COc1ccc2nccc([C@@H](O)CN3CCC(NC(=O)/C=C/c4cccc(-c5ccccc5)c4)CC3)c2c1`, with 12%; and `Cc1cc(CNC(=O)c2ccc(-c3ccc(-c4nc5cc(C(F)(F)F)ccc5[nH]4)s3)cc2)on1`, with 15%. `CC(=O)c1ccccc1C(=O)N1CCOc2ccc(C(O)C(c3ccccc3)c3ccccc3)cc2C1` (stereo not given) returned an Inhibition of 10%. As to `CC(C)Nc1ccc(Nc2ccnc3cc4ccccc4cc23)cc1`, the Inhibition is reported as 37%. The result for `COc1ccc2c(NN=Cc3cccc(C)n3)ccnc2c1` reads 0%; that for `COc1cc2c(cc1S(=O)(=O)c1ccc(NC(=O)c3ccc4ccccc4c3)cc1)CCN(C)CC2`, 2%; that for `CN(c1ccc2c(c1)nc(NCc1ccccc1)n2C)c1ccnc(Nc2ccc(CS(C)(=O)=O)cc2)n1.Cl`, 61%.

Turning to `N=C(N)NN=CC(=O)Nc1ccc(Cl)c(Cl)c1`, the Inhibition is reported as 0%. As to `COc1ccccc1C1CN(Cc2coc3ccccc3c2=O)Cc2ccccc2O1` (stereo not given), the Inhibition stood at 4%.
